Compounds without any hit were thinned out: in the full panel of roughly 83,000, 20% have a hit.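 Interpretation: 100, growth as untreated; towards 0, rising growth inhibition; 0, no net growth; 0 to -100, cell death. Compounds scoring below 10 were considered active.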 Calls of active or inactive are those of the source.
Legend:
Experiment in all cases: NCI-60 one-dose screen, 48 h (100 = growth as untreated, 0 = no growth, -100 = all killed)
Conditions in all cases: 10 µM unless noted
[1] = tested on: SR leukemia
[2] = tested on: RPMI-8226 leukemia
[3] = tested on: OVCAR-8 ovarian
[4] = tested on: OVCAR-5 ovarian
[5] = tested on: OVCAR-4 ovarian
[6] = tested on: SK-OV-3 ovarian
[7] = tested on: IGROV1 ovarian
[8] = tested on: OVCAR-3 ovarian
[9] = tested on: HS 578T breast
[10] = tested on: NCI/ADR-RES ovarian
[11] = tested on: T-47D breast
[12] = tested on: BT-549 breast
[13] = tested on: MDA-MB-435 melanoma
[14] = tested on: SW-620 colon
[15] = tested on: MCF7 breast
[16] = tested on: HCT-116 colon
[17] = tested on: HCC-2998 colon
[18] = tested on: KM12 colon

Measured: growth

CCn1cc(CNc2ccc(C(=O)Nc3cc4cc(OC)c(OC)cc4c(C)n3)cc2)c(C)n1
active: [2] -0.529% | [3] 1.1% | [11] -15.4% | [12] -4.64%
inactive: [1] 32.8% | [4] 72.9% | [5] 25% | [6] 86.8% | [7] 56.1% | [8] 33.7% | [9] 82.7% | [10] 13.4% | [13] 48.4% | [14] 59.9% | [15] 30% | [16] 25.4% | [17] 62.2% | [18] 23%

CC(C)c1ccc(C(=O)Nc2sc3cc(O)ccc3c2C#N)cc1
active: [1] 0.658% | [13] -42.9%
inactive: [2] 21.2% | [3] 51.2% | [4] 87.8% | [5] 58% | [6] 50.2% | [7] 31.1% | [8] 16.4% | [9] 26.6% | [10] 11.2% | [11] 36.4% | [12] 20.8% | [14] 28.7% | [15] 13.8% | [16] 15% | [17] 60.3% | [18] 21%

COc1ccc(-c2cc(-c3ccc(OC)cc3)nc(NCCCNc3ccnc4cc(Cl)ccc34)n2)cc1
active: [1] 5.81% | [2] 7.42% | [3] -51.3% | [5] -16.5% | [7] -62.6% | [13] -69.9% | [14] -39.7% | [15] -54.2% | [16] -84.9% | [17] -56.4%
inactive: [4] 105% | [6] 76.8% | [8] 91.7% | [9] 83.5% | [10] 71.7% | [11] 89.3% | [12] 81.2% | [18] 44.8%

CC(C)CN1CC(C(=O)Nc2ccc3c(c2)-c2ccccc2C3)CC1=O (stereo unspecified)
inactive: [1] 63.4% [50 µM] | [2] 55% [50 µM] | [3] 48.5% [50 µM] | [4] 69.8% [50 µM] | [5] 71.2% [50 µM] | [6] 74.6% [50 µM] | [7] 67.9% [50 µM] | [8] 75.6% [50 µM] | [9] 28.8% [50 µM] | [10] 67.7% [50 µM] | [11] 61.5% [50 µM] | [12] 65% [50 µM] | [13] 90.2% [50 µM] | [14] 93.3% [50 µM] | [15] 52.9% [50 µM] | [16] 64.1% [50 µM] | [17] 64.4% [50 µM] | [18] 74% [50 µM]

Cc1ccc(-c2nc(C#N)c(S(=O)(=O)NCCO)o2)cc1
inactive: [3] 64.7% | [4] 94.5% | [5] 86.9% | [6] 95.7% | [7] 65.1% | [8] 41.3% | [9] 107% | [10] 81% | [11] 43.1% | [12] 64.7% | [13] 68.5% | [14] 33.8% | [15] 37.9% | [16] 51.6% | [17] 98.1% | [18] 88%
active: [1] -7.78% | [2] 1.81%

CC[C@@H](c1ccc2cc(OC)ccc2c1)C(C)(C)C(=O)F
inactive: [1] 112% | [2] 146% | [3] 94.8% | [4] 86.2% | [5] 109% | [6] 107% | [7] 28.3% | [8] 85.7% | [9] 91.8% | [10] 77.5% | [11] 118% | [12] 19.9% | [13] 102% | [14] 94.6% | [15] 108% | [16] 85.6% | [17] 55.1% | [18] 107%

Cn1cc(-c2nc(-c3c[nH]c4ccncc34)cs2)c2cc(Br)ccc21
active: [1] -23.6% | [2] -38% | [3] -53.2% | [4] -94.1% | [5] -71% | [7] -82.8% | [8] -92.5% | [9] -44% | [10] -57.6% | [11] -54.1% | [13] -81.4% | [14] -71.8% | [15] -72.4% | [16] -89.7% | [17] -68.9% | [18] -83.8%
inactive: [6] 40.8% | [12] 84.2%

CNC(=O)c1c(NC(=O)c2ccc(C(C)(C)C)cc2)sc2c(CN(C)C)c(O)ccc12
active: [1] 3.65% | [2] -28.1% | [4] -30.9% | [11] -3.98% | [13] -85% | [14] -85.8% | [15] -43.2% | [16] -88.4% | [17] -83.6% | [18] -79.6%
inactive: [3] 23.7% | [5] 67.5% | [6] 34.1% | [7] 20.3% | [8] 32.7% | [9] 54.7% | [10] 11.4% | [12] 71.9%

C=C1C(=O)O[C@H]2[C@H]1CC/C(COC(=O)/C=C\C(=O)NCc1ccc(Cn3c(=O)sn(-c4ccccc4)c3=O)cc1)=C\CC[C@@]1(C)O[C@@H]21
inactive: [1] 72.4% | [2] 40.5% | [3] 91.2% | [4] 98.3% | [5] 85% | [6] 108% | [7] 77.4% | [8] 39.5% | [9] 90.3% | [10] 111% | [11] 67.9% | [12] 93.5% | [13] 67.7% | [14] 19.9% | [15] 53.7% | [16] 33.6% | [17] 105% | [18] 106%

Cc1ccc(-c2cc(C(=O)N3N=C(c4ccc(N)cc4)CC3c3ccc(Cl)cc3)c3ccccc3n2)cc1 (stereo unspecified)
active: [9] 6.64% | [13] -61.7%
inactive: [1] 11.2% | [2] 19.9% | [3] 25.7% | [4] 75.2% | [5] 69% | [6] 34.2% | [7] 47.4% | [8] 14.6% | [10] 21.7% | [11] 35.9% | [12] 30.8% | [14] 33.8% | [15] 17.8% | [16] 11.8% | [17] 37.9% | [18] 27.9%

CCCCCCC(CCCC)COC(=O)c1ccc(Cl)cc1 (stereo unspecified)
inactive: [1] 99.1% | [2] 108% | [3] 109% | [4] 115% | [5] 99.4% | [6] 107% | [7] 111% | [8] 114% | [9] 109% | [10] 115% | [11] 103% | [12] 107% | [13] 107% | [14] 109% | [15] 101% | [16] 104% | [17] 121% | [18] 108%

Cc1ccc(C)c(-n2c(-c3ccc(Br)cc3)csc2=NC(=O)c2ccccc2F)c1
active: [1] -11.5% | [2] -11.2%
inactive: [3] 65.3% | [4] 112% | [5] 40.6% | [6] 86.9% | [7] 213% | [8] 75.5% | [9] 101% | [10] 56.7% | [11] 41.3% | [12] 28.7% | [13] 67.2% | [14] 69.6% | [15] 59.1% | [16] 22.9% | [17] 117% | [18] 60.8%

N#Cc1c(-c2ccccc2)c(C#N)c2c(C#N)c(N)nn2c1N
inactive: [2] 21.2% | [3] 61.1% | [4] 78% | [5] 57.7% | [6] 62.2% | [7] 31.9% | [8] 15.5% | [9] 27.4% | [10] 29.9% | [11] 19.6% | [12] 47.4% | [14] 25.4% | [15] 15.9% | [16] 24.2% | [17] 61.4% | [18] 24.4%
active: [1] 2.65% | [13] -39.6%

CN1C(=O)N(C)C2C1NC(=S)N2/N=C/C=C/c1ccccc1[N+](=O)[O-] (stereo unspecified)
inactive: [1] 15.2% | [3] 36.3% | [4] 74.9% | [5] 51.1% | [6] 27% | [7] 44.3% | [9] 17.1% | [10] 29.1% | [11] 22.4% | [12] 68.1% | [14] 22.7% | [15] 18.7% | [16] 19.5% | [17] 60.5% | [18] 26.7%
active: [2] 2.85% | [8] 8.13% | [13] -61.7%

C/C(=N\Nc1nc(C)cs1)c1cc2ccccc2o1
inactive: [1] 109% | [2] 88.5% | [3] 93.3% | [4] 103% | [5] 94.2% | [6] 105% | [7] 75.8% | [8] 94.1% | [9] 88.8% | [10] 102% | [11] 21.4% | [12] 99.3% | [13] 105% | [14] 100% | [15] 74.2% | [16] 79.3% | [17] 112% | [18] 95.5%

CC1(C)CC2=C3C=C[C@@H]4[C@@]5(C)CC[C@H](O)C(C)(C)[C@@H]5CC[C@@]4(C)[C@]3(C)CC[C@@]2(C(=O)O)CC1=O
active: [2] 4.49%
inactive: [1] 50.5% | [3] 62.6% | [4] 99.5% | [5] 38% | [6] 75.9% | [7] 35.3% | [8] 22.2% | [9] 73% | [10] 61.2% | [11] 42.2% | [12] 36.7% | [13] 39.4% | [14] 43.8% | [15] 31.9% | [16] 12.8% | [17] 70.3% | [18] 42.6%

O=C(CN1CCN(c2cc3c(cc2F)c(=O)c(C(=O)O)cn3C2CC2)CC1)N/N=C/c1ccncc1
inactive: [1] 107% | [2] 93.2% | [3] 97.5% | [4] 98.2% | [5] 98.9% | [6] 102% | [7] 108% | [8] 96.9% | [9] 101% | [10] 107% | [11] 96.8% | [12] 95.7% | [13] 97.5% | [14] 97.4% | [15] 92.4% | [16] 104% | [17] 110% | [18] 101%

Reference: PubChem BioAssay (NCI)
